From the supplement of paper PMC10037445
In all, about 2,900 compounds were measured (“IRF Lucia reporter activity, fold change vs agonist alone”: median about 0.9, highest 2% from about 2.8 on). For the sample, the highest values were picked, then their nearest neighbours and some compounds at random.

What was measured:
[1] = tested on: RAW-Dual; test: IRF Lucia reporter activity, fold change vs agonist alone; cytotoxicity flag (confluency mask): cytotoxic (confluency <70% of control); higher = enhanced IRF activity
Procedure, shortened: (§1)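 RAW-Dual macrophages were seeded in DMEM at 50,000 cells/well in 384-well plates, given 50 nL of library stock by pin tool, and given a PRR agonist 1 h later. Plates were held at 37 °C, 5% CO2 for 20 hours, after which supernatant was read for IRF by QuantiLuc luminescence and for NF-κB by QuantiBlue absorbance at 620 nm. Reporter activity is expressed as fold change over wells that received agonist alone. A well was called cytotoxic when IncuCyte confluency fell below 70% of agonist controls in both mask sets.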

[2] = tested on: RAW-Dual; test: IRF Lucia reporter activity, fold change vs agonist alone; higher = enhanced IRF activity; conditions: agonist: MPLA (TLR4) […]
Procedure, shortened: as §1

[3] = tested on: RAW-Dual; test: IRF Lucia reporter activity, fold change vs agonist alone; cytotoxicity flag (confluency mask): not cytotoxic; higher = enhanced IRF activity
Procedure, shortened: as §1

[4] = agonist: 3'3'-cGAMP (STING) 10 ug/mL
[5] = library stock concentration (final ~1000-fold dilution): 10 mM, cytotoxicity flag (confluency mask): not cytotoxic

## CCN(CC)CCCC(C)Nc1c2ccc(Cl)cc2nc2ccc(OC)cc12.Cl.Cl (centres undefined) (library stock concentration (final ~1000-fold dilution): 10 mM)
[1]; [4]
  IRF Lucia reporter activity: 0.643
[1]; agonist: LPS (TLR4) 0.1 ug/mL
  IRF Lucia reporter activity: 0.0599

## CCN(CC)CCCC(C)Nc1c2ccc(Cl)cc2nc2ccc(OC)cc12.Cl.Cl (centres undefined)
[2]; library stock concentration (final ~1000-fold dilution): 10 mM, cytotoxicity flag (confluency mask): cytotoxic (confluency <70% of control)
  IRF Lucia reporter activity: 0.84

## C/C(O)=C(\C#N)C(=O)Nc1ccc(C(F)(F)F)cc1
[2]; [5]
  IRF Lucia reporter activity: 1.97

## C/C(O)=C(\C#N)C(=O)Nc1ccc(C(F)(F)F)cc1 (library stock concentration (final ~1000-fold dilution): 10 mM)
[3]; [4]
  IRF Lucia reporter activity: 1.69
[3]; agonist: LPS (TLR4) 0.1 ug/mL
  IRF Lucia reporter activity: 3.04

## CC(=O)Oc1cc(C(F)(F)F)ccc1C(=O)O (library stock concentration (final ~1000-fold dilution): 10 mM)
[3]; [4]
  IRF Lucia reporter activity: 1.03
[3]; agonist: LPS (TLR4) 0.1 ug/mL
  IRF Lucia reporter activity: 0.337

## CC(=O)Oc1cc(C(F)(F)F)ccc1C(=O)O
[2]; [5]
  IRF Lucia reporter activity: 1.04

## Cc1oncc1C(=O)Nc1ccc(C(F)(F)F)cc1
[2]; [5]
  IRF Lucia reporter activity: 1.62

## Cc1oncc1C(=O)Nc1ccc(C(F)(F)F)cc1 (library stock concentration (final ~1000-fold dilution): 10 mM)
[3]; [4]
  IRF Lucia reporter activity: 1.08
[3]; agonist: LPS (TLR4) 0.1 ug/mL
  IRF Lucia reporter activity: 1.39

## CC1CCC2C(C)C(OC(=O)CCC(=O)O)OC3OC4(C)CCC1C32OO4 (centres undefined) (library stock concentration (final ~1000-fold dilution): 10 mM)
[3]; [4]
  IRF Lucia reporter activity: 0.638
[3]; agonist: LPS (TLR4) 0.1 ug/mL
  IRF Lucia reporter activity: 0.706

## CC1CCC2C(C)C(OC(=O)CCC(=O)O)OC3OC4(C)CCC1C32OO4 (centres undefined)
[2]; [5]
  IRF Lucia reporter activity: 0.737

## COc1ccc(CCc2nc3cc(-c4c(C)noc4C)ccc3n2CC(C)N2CCOCC2)cc1Cl (centres undefined)
[2]; [5]
  IRF Lucia reporter activity: 0.203

## COc1ccc(CCc2nc3cc(-c4c(C)noc4C)ccc3n2CC(C)N2CCOCC2)cc1Cl (centres undefined) (library stock concentration (final ~1000-fold dilution): 10 mM)
[3]; [4]
  IRF Lucia reporter activity: 0.452
[3]; agonist: LPS (TLR4) 0.1 ug/mL
  IRF Lucia reporter activity: 0.421

## COC1=CC(c2cc3ccccc3[nH]2)=N/C1=C\c1[nH]c(C)cc1C.CS(=O)(=O)O (library stock concentration (final ~1000-fold dilution): 10 mM)
[3]; [4]
  IRF Lucia reporter activity: 0.38
[3]; agonist: LPS (TLR4) 0.1 ug/mL
  IRF Lucia reporter activity: 3.87

## COC1=CC(c2cc3ccccc3[nH]2)=N/C1=C\c1[nH]c(C)cc1C.CS(=O)(=O)O
[2]; [5]
  IRF Lucia reporter activity: 5.45

## Cc1cc(C)c(/C=C2\C(=O)Nc3ccccc32)[nH]1
[2]; [5]
  IRF Lucia reporter activity: 0.781

## Cc1cc(C)c(/C=C2\C(=O)Nc3ccccc32)[nH]1 (library stock concentration (final ~1000-fold dilution): 10 mM)
[3]; [4]
  IRF Lucia reporter activity: 0.77
[3]; agonist: LPS (TLR4) 0.1 ug/mL
  IRF Lucia reporter activity: 0.578

## O=C(c1cc(-c2cc3c(cc2C(=O)N2Cc4ccccc4CC2CN2CCOCC2)OCO3)n2c1CCCC2)N(c1ccccc1)c1ccc(O)cc1 (centres undefined) (library stock concentration (final ~1000-fold dilution): 10 mM)
[3]; [4]
  IRF Lucia reporter activity: 0.268
[3]; agonist: LPS (TLR4) 0.1 ug/mL
  IRF Lucia reporter activity: 0.935

## Oc1cc(O)c2c(c1)OC(c1ccc(O)c(O)c1)C(O)[C@H]2c1c(O)cc(O)c2c1OC(c1ccc(O)c(O)c1)C(O)C2 (some centres undefined) (library stock concentration (final ~1000-fold dilution): 10 mM)
[3]; [4]
  IRF Lucia reporter activity: 0.867
[3]; agonist: LPS (TLR4) 0.1 ug/mL
  IRF Lucia reporter activity: 1.27

## COc1ncc(-c2cc(-c3ncc(CN4CC(C)OC(C)C4)o3)c3cn[nH]c3c2)cc1NS(C)(=O)=O (centres undefined) (library stock concentration (final ~1000-fold dilution): 10 mM)
[1]; [4]
  IRF Lucia reporter activity: 0.865
[1]; agonist: LPS (TLR4) 0.1 ug/mL
  IRF Lucia reporter activity: 4.5

## CC(C)N1CCN(Cc2cnc(-c3cc(-c4cccc5[nH]ccc45)cc4[nH]ncc34)o2)CC1 (library stock concentration (final ~1000-fold dilution): 10 mM)
[3]; [4]
  IRF Lucia reporter activity: 0.609
[3]; agonist: LPS (TLR4) 0.1 ug/mL
  IRF Lucia reporter activity: 1.42

## CN1CCN(C(=O)c2ccc(-c3ccc4c(C=O)c(O)ccc4c3)s2)CC1 (library stock concentration (final ~1000-fold dilution): 10 mM)
[3]; [4]
  IRF Lucia reporter activity: 0.228
[3]; agonist: LPS (TLR4) 0.1 ug/mL
  IRF Lucia reporter activity: 0.45

## Cc1cnc(Nc2ccc(F)cc2Cl)nc1-c1c[nH]c(C(=O)NC(CO)c2cccc(Cl)c2)c1 (centres undefined) (library stock concentration (final ~1000-fold dilution): 10 mM)
[3]; [4]
  IRF Lucia reporter activity: 0.474
[3]; agonist: LPS (TLR4) 0.1 ug/mL
  IRF Lucia reporter activity: 1.16

## CN1CCc2c(c3ccccc3n2Cc2ccc(C(=O)NO)cc2)C1.Cl (library stock concentration (final ~1000-fold dilution): 10 mM)
[3]; [4]
  IRF Lucia reporter activity: 1.18
[3]; agonist: LPS (TLR4) 0.1 ug/mL
  IRF Lucia reporter activity: 4.79

## CN1CCc2c(c3ccccc3n2Cc2ccccc2)C1.CN1CCc2c(c3ccccc3n2Cc2ccccc2)C1.O=S(=O)(O)c1cccc2c(S(=O)(=O)O)cccc12
[2]; library stock concentration (final ~1000-fold dilution): 2 mM, cytotoxicity flag (confluency mask): not cytotoxic
  IRF Lucia reporter activity: 1.25

## CN1CCc2c(c3ccccc3n2Cc2ccc(C(=O)NO)cc2)C1 (library stock concentration (final ~1000-fold dilution): 10 mM)
[3]; [4]
  IRF Lucia reporter activity: 0.943
[3]; agonist: LPS (TLR4) 0.1 ug/mL
  IRF Lucia reporter activity: 1.19

## CN1CCc2c(c3ccccc3n2Cc2ccc(C(=O)NO)cc2)C1.Cl
[2]; [5]
  IRF Lucia reporter activity: 5.65

## CN1CCc2c(c3ccccc3n2Cc2ccccc2)C1.CN1CCc2c(c3ccccc3n2Cc2ccccc2)C1.O=S(=O)(O)c1cccc2c(S(=O)(=O)O)cccc12 (library stock concentration (final ~1000-fold dilution): 2 mM)
[3]; [4]
  IRF Lucia reporter activity: 1.04
[3]; agonist: LPS (TLR4) 0.1 ug/mL
  IRF Lucia reporter activity: 1
